According to PubChem BioAssay AID602399 (Sanford-Burnham Center for Chemical Genomics, 2012):
Among all 360,000 compounds or so, about 2,800 (0.78%) were called active. Rule as the data show it: active = inhibition above about 26%; inactive = the rest. The sample as a whole holds a higher share of actives than the screen did.

The molecules below were run on Nicotinate-nucleotide adenylyltransferase NadD (Staphylococcus aureus N315) (assay: S. aureus NadD enzyme activity blockers – biochemical, colorimetric, uHTS, primary screen (AID 602399)). Conditions: purified NadD enzyme, colorimetric absorbance read-out; at 20 µM; active compounds read high.

inhibition, inactive:
CCOC(OCC)c1ccc(/C=C\c2nccc(N)n2)cc1 -3.79%, CN1CCN(CC#CCC2(O)c3ccccc3-c3ccccc32)CC1 -2.12%, CCOC(=O)c1cn(CC)c2cc(F)c(F)cc2c1=O -0.618%, O=C(O)c1ccc(NN=CC2=C(N3CCOCC3)/C(=C/c3ccccc3)CC2)cc1 19.5%, COc1ccccc1N1CCN(c2nc(C)cc(=O)[nH]2)CC1 0.434%, O=C(Cc1ccc(-n2c(=O)[nH]c3ccccc3c2=O)cc1)N1CCN(c2cccc(Cl)c2)CC1 6.86%, Cc1ccc(C(=O)Nc2c(C#N)c(C)c(C)n2Cc2ccccc2)cc1 -7.87%, Cc1ccccc1NC(=O)c1ccc(COc2ccc3c(C)cc(=O)oc3c2)cc1 1.94%, CC(C)CC1C(=O)N(Cc2cn(CC3CCCCC3)nn2)CCS(=O)(=O)N1Cc1ccc(-c2ccc(Cl)cc2)cc1 (stereo not drawn) 2.74%, COC(=O)c1ccc(COc2ccc(/C=C/C(=O)c3ccc(OC)c(CSCC(=O)O)c3)cc2OC)cc1 20.9%, C[C@@H]1CN([C@@H](C)CO)C(=O)c2cccc(NS(=O)(=O)c3ccc(F)cc3)c2O[C@H]1CN(C)C(=O)NC1CCCCC1 4.79%, Cn1c2c(c(=O)n(C)c1=O)[C@@H]1c3c(ccc4ccccc34)OC[C@@H]1CO2 1.89%, O=C(Nc1nnc(-c2ccc(Cl)cc2)o1)c1ccccc1Br 9.64%, COc1ccc([N+](=O)[O-])cc1C1NN=C(c2cccc3ccccc23)S1 (stereo not drawn) 17.6%, C/C=C(/C)C(=O)OC1Cc2c(ccc3ccc(=O)oc23)OC1(C)C (stereo not drawn) -4.64%, CC(C)c1nc(CNC(=O)CC2C(=O)NCCN2Cc2ccoc2)cs1 (stereo not drawn) 0.09%, COc1ccc(/C=C/C(=O)c2c(O)cc(OC)cc2OC)cc1 -0.858%, Cc1c(C(=O)N(C)CCc2cnn(C)c2)oc2c(F)cccc12 -0.376%, COCCNC(=O)C(c1ccc(C)cc1)N(C(=O)CCC(=O)Nc1ccccn1)c1cccc(C)c1 (stereo not drawn) -8.33%, CC(=O)Nc1ccc(SCC(=O)Nc2ccccc2Oc2ccccc2)cc1 -2.74%, CCN(CC)c1ccc(NC(=O)CN2C(=O)NC3(CCc4ccccc43)C2=O)cc1 (stereo not drawn) -4.85%, N#Cc1cc([N+](=O)[O-])ccc1Oc1cccc(/C=N/NC(=O)c2ccc(Cl)cc2)c1 19.4%, COC(=O)c1ccc2nc(-c3ccccc3)c(Cc3ccc(OC)cc3C)n2c1 10.9%, CC(=O)c1cccc(OCc2cc(C(=O)NC(C)Cc3cccnc3)no2)c1 (stereo not drawn) -5.35%, Cn1cccc1Cc1nnc(SCC(=O)NCc2ccc3c(c2)OCO3)n1CCc1ccccc1 7.11%, CCC(C(=O)OC)n1cnc2c(oc3ccccc32)c1=O (stereo not drawn) -0.579%, COC(=O)c1ccc(C(=O)OC)c(NC(=S)N2CCN(c3ccc(F)cc3)CC2)c1 -1.25%, O=[N+]([O-])c1ccccc1/C=N/n1c(COc2ccccc2)n[nH]c1=S 4.33%, COc1ccc(N2CCN(C(=O)CNC(=O)c3ccc(C(C)(C)C)cc3)CC2)cc1 -1.98%, CCCCn1ccnc1C(=O)c1cccc(S(=O)(=O)N2c3ccccc3CC2C)c1 (stereo not drawn) 9.25%, COc1ccc(NC(=O)N(C)C[C@@H]2OCc3cn(nn3)CCCC(=O)N([C@H](C)CO)C[C@H]2C)c(OC)c1 -0.14%, O=C(CCC(=O)N1CCCC1)Nc1ccc([N+](=O)[O-])cc1 -6.64%, O=C(COC(=O)c1ccccc1)Nc1ccccc1Sc1ccccc1 -7.21%, Cc1cc(Cl)ccc1NNC(=O)c1snnc1C 1.86%, Cc1ccc(C)c(OCCC(=O)OCC(=O)c2ccc3c(c2)NC(=O)CO3)c1 -5.39%, CC(C)[C@@H]1NC(=O)c2cc([N+](=O)[O-])cc(I)c2NCCC[C@@H](C(=O)NC(CC(=O)O)C(N)=O)NC(=O)[C@H](CO)NC1=O (stereo partly drawn) -2.22%, NC(=O)NC(=O)CSc1nc2cc([N+](=O)[O-])ccc2n1-c1cccc(C(F)(F)F)c1 17.8%, COc1ccc(/C=C(\C#N)C(=O)NCCCn2ccnc2)cc1 -0.938%, Cc1ccc(C(=O)N/N=C\c2cc(Br)c(Br)o2)cn1 -3.68%, Oc1ccccc1C1=NN(c2ccccc2)C(c2ccccc2)C1 (stereo not drawn) -11.2%, CCOC(=O)c1c(NC(=O)NC(C)(C)C)sc2c1CCN(C)C2 0.728%, CCOC(=O)C(C)n1nc(-c2ccccc2)c2ccccc2c1=O (stereo not drawn) 4.56%, CCCCCN(C(=O)CCC(=O)OCC(=O)NCc1ccc(OC)cc1)c1c(N)n(CCCC)c(=O)[nH]c1=O -7.19%, COc1ccc(C(=O)OCC(=O)c2ccc(C)c(S(=O)(=O)N3CCOCC3)c2)cc1OC -14%, Cc1ccc(C(=O)NNc2ncnc3ccccc23)cc1 -2.31%, COc1ccc2[nH]c(=O)c(CN(Cc3nnnn3CCc3ccccc3)CC3CCCO3)cc2c1 (stereo not drawn) 14.2%

inhibition, active:
CC(=O)Nc1ccc(Nc2cc(C)nc(Nc3ccc(NC(C)=O)cc3)n2)cc1 32.4%, CC(C)(C)C1C/C(=C/c2ccco2)C(=O)/C(=C/c2ccco2)C1 (stereo not drawn) 41.6%, CCOc1ccc2nc(/N=C/c3nc(-c4ccccc4)oc3O)sc2c1 37%, Cc1ccc(C(=O)Oc2coc(CSc3nnc(NC(=O)c4cccs4)s3)cc2=O)cc1C 58.4%, COc1ccc(C(=O)/C=C/c2ccc(-c3ccccc3)cc2)cc1CSCC(=O)O 42.8%, O=C(Nc1ccc(S(=O)(=O)Nc2nccs2)cc1)c1cc(-c2ccncc2)nc2ccccc12 52.3%, CCOC(=O)c1ccccc1N1C(=O)C2Sc3[nH]c(=O)sc3C(/C=C/c3ccccc3)C2C1=O (stereo not drawn) 42.2%, Cc1ccc(-n2c(SCC(=O)N/N=C/C=C/c3ccccc3[N+](=O)[O-])nc3ccccc3c2=O)cc1 35.1%, Cc1cc(C)c(S(=O)(=O)NN=C2c3ccccc3[C@H]3Cc4csc[n+]4[C@@H]23)c(C)c1 44%, CN(C(=O)COC(=O)c1cc(-c2ccco2)nc2ccccc12)C1CCS(=O)(=O)C1 (stereo not drawn) 87.6%, Cc1ccc(Cn2c(=N)c(S(=O)(=O)c3ccc(C)cc3)cc3c(=O)n4ccccc4nc32)cc1 35.5%, Cc1ccc(Cc2cnc(NC(=O)/C(C#N)=C/c3ccc(-c4cccc([N+](=O)[O-])c4)o3)s2)cc1 51.2%
